Results on five compounds are retold here after PubChem BioAssay (EPA / NIEHS).

The AC50 is the concentration giving half of the maximal activity seen.

The source made the active and inactive calls. Rule for the calls: active = hit-call score of the fitted dose curve at least 0.9, where 1 is the maximum; inactive = score below 0.9.

Test [1] can be described thus: ATG_CRE_CIS: Attagene CIS-FACTORIAL HepG2 Assay for human cAMP Responsive Element (CRE) binding protein 3 (AID 2282926). Conditions: HepG2 CRE cis-reporter, Attagene multiplexed mRNA; actives raise or lower the signal. The gist of the method:
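Induced reporter mRNA from a CRE cis element, measured in HepG2 among many multiplexed units at 24 h. Detection used RT-PCR plus capillary electrophoresis of fluorescent fragments; DMSO served as negative control.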

The target of test [2] is CCAAT/enhancer-binding protein beta (Homo sapiens) (UniProt P17676). Nature of the test: ATG_C_EBP_CIS: Attagene CIS-FACTORIAL HepG2 Assay for human CCAAT/Enhancer Binding Protein (C/EBP) beta (AID 2282927). Conditions: HepG2 Attagene cis-factorial transcription factor reporter; actives raise or lower the signal. The gist of the method: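 Endogenous C/EBPb-driven reporter transcripts measured in transfected human HepG2 cells at 24 h via RT-PCR and capillary electrophoresis of labelled fragments. Activity fitted in both directions relative to DMSO baseline.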

Test [3] in a line: ATG_CMV_CIS: Attagene CIS-FACTORIAL HepG2 Assay for human CMV (Internal Marker) (AID 2282928).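 Note: endpoint acts as a background internal control marker rather than a target.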 The conditions noted are these: HepG2 CMV promoter reporter, transcription factor profiling; actives raise or lower the signal. The essentials:
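Fluorescence intensity of RT-PCR-derived reporter fragments, resolved by capillary electrophoresis, gives the signal. HepG2 liver cells bearing transfected cis-element reporters were treated 24 h; activity in either direction was fit relative to DMSO-treated controls.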

A short description of test [4]: ATG_DR4_LXR_CIS: Attagene CIS-FACTORIAL HepG2 Assay for human Liver X Receptor (LXR), DR4 submotif (AID 2282929). The conditions noted are these: HepG2 Attagene DR4 cis-reporter, mRNA transcription; actives raise or lower the signal. The essentials:
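Readout: reporter transcript fluorescence after RT-PCR and capillary electrophoresis, fitted bidirectionally against DMSO controls. Human HepG2 liver cells carried transiently transfected multiplexed reporter constructs; endogenous transcription factor activity measured 24 h post-dosing.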

Test [5] deals with Aryl hydrocarbon receptor (Homo sapiens) (UniProt P35869). Nature of the test: ATG_Ahr_CIS: Attagene CIS-FACTORIAL HepG2 Assay for human Aryl Hydrocarbon Receptor (Ahr) (AID 2282930). The conditions noted are these: HepG2 AhR cis-factorial reporter transcription; actives raise or lower the signal. The gist of the method: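 Reporter mRNA levels, quantified by RT-PCR and fluorescent capillary electrophoresis, reflect endogenous AhR transcriptional activity in HepG2 cells carrying transfected cis-promoter reporter constructs. Readout at 24 h post-dose; gain or loss fitted against DMSO baseline.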

Test [6] can be described thus: ATG_AP_1_CIS: Attagene CIS-FACTORIAL HepG2 Assay for human Activator Protein 1 (AP-1) (AID 2282931). The conditions noted are these: HepG2 Attagene cis-factorial AP-1 reporter mRNA; actives raise or lower the signal. The essentials:
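Reporter transcripts were measured 24 h after dosing by RT-PCR and capillary electrophoresis of fluorescent fragments. Cells: HepG2 carrying transfected cis-regulated reporter constructs reading endogenous factor activity. Gain or loss fitted against DMSO.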

A short description of test [7]: ATG_AP_2_CIS: Attagene CIS-FACTORIAL HepG2 Assay for human Activator Protein 2 (AP-2) (AID 2282932). The conditions noted are these: HepG2 AP-2 cis-reporter, Attagene transcription factor profiling; actives raise or lower the signal. The essentials:
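Endogenous transcription factor activity is reported through transfected multiplex reporter constructs in HepG2, after 24 h of compound exposure. Transcripts were quantified by RT-PCR and capillary electrophoresis of fluorescent fragments. Bidirectional fit against DMSO.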

Test [8] is described as follows: ATG_BRE_CIS: Attagene CIS-FACTORIAL HepG2 Assay for human Bone Morphogenetic Protein (BMP) Response Element (BRE) (AID 2282933). The conditions noted are these: HepG2 BMP response element reporter, Attagene transcription factor profiling; actives raise or lower the signal. The gist of the method: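 Multiplexed cis-reporter assay, HepG2, 24 h exposure. mRNA from reporter units quantified via RT-PCR/CE; DMSO baseline; bidirectional curve fit.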

The target in test [9] is Retinoic acid receptor alpha (Homo sapiens) (UniProt P10276). Briefly: ATG_DR5_RAR_CIS: Attagene CIS-FACTORIAL HepG2 Assay for human Retinoic Acid Receptor Alpha (RARE), DR5 submotif (AID 2282934).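 For AC50: reporter responds to endogenous RAR alpha beta and gamma in HepG2 not RARA alone.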 Conditions: HepG2 Attagene cis-factorial RARE DR5 reporter, mRNA; actives raise or lower the signal. The gist of the method:
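Reporter transcripts from a DR5-regulated unit, measured via RT-PCR plus capillary electrophoresis, reflect endogenous RAR activity in transiently transfected human HepG2 liver cells. Exposure lasted 24 h; gain or loss of signal scored against DMSO.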

Test [10] deals with Transcription factor E2F1 (Homo sapiens) (UniProt Q01094). Nature of the test: ATG_E2F_CIS: Attagene CIS-FACTORIAL HepG2 Assay for human E2F Transcription Factor 1 (AID 2282935). Conditions: HepG2 Attagene cis-reporter, E2F reporter RNA transcripts; actives raise or lower the signal. The gist of the method: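 Gain or loss of reporter transcript, fitted against DMSO, reflects E2F1-driven transcription. Transiently transfected HepG2 dosed 24 h before RNA isolation. Quantified by fluorescent RT-PCR products separated by capillary electrophoresis.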

Test [11] in a line: ATG_M_61_CIS: Attagene CIS-FACTORIAL HepG2 Assay for M61 Transcription Factor (Internal Marker) (AID 2282937). Conditions: HepG2 Attagene CIS-FACTORIAL M61 internal marker reporter; actives raise or lower the signal. The essentials:
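Readout: fluorescent reporter mRNA fragments resolved by capillary electrophoresis after RT-PCR. Transiently transfected human HepG2 cells carried MRTU constructs reporting endogenous TF activity; 24 h chemical exposure; gain or loss of signal fitted relative to DMSO.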

Test [12] is described as follows: ATG_EGR_CIS: Attagene CIS-FACTORIAL HepG2 Assay for human Early Growth Response 1 (EGR1) (AID 2282938). Conditions: HepG2 Attagene CIS-FACTORIAL EGR reporter mRNA; actives raise or lower the signal. The gist of the method:
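Read-out: fluorescent reporter-mRNA fragments resolved by capillary electrophoresis after RT-PCR, 24 h post-dose in transiently transfected HepG2. Endogenous transcription-factor activity reported via cis-element-regulated reporter units; gain or loss fitted relative to DMSO.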

The nature of test [13]: ATG_M_19_CIS: Attagene CIS-FACTORIAL HepG2 Assay for M19 Transcription Factor (Internal Marker) (AID 2282939). Conditions: HepG2 Attagene CIS-FACTORIAL M19 internal marker reporter; actives raise or lower the signal. The gist of the method:
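Signals come from fluorescence of labelled reporter-specific PCR fragments resolved by capillary electrophoresis, following 24 h treatment of HepG2 cells transfected with cis-promoter reporter units; activity was fitted in both directions relative to DMSO.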

Test [14] is described as follows: ATG_ERE_CIS: Attagene CIS-FACTORIAL HepG2 Assay for Estrogen Response Element (ERE) (AID 2282940). Conditions: HepG2 ERE cis-reporter, Attagene RNA transcript; actives raise or lower the signal. The essentials:
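Fluorescence of capillary-separated, FAM-labelled reporter cDNA fragments indicates reporter mRNA levels in HepG2 cells exposed to chemicals for 24 h. Transient transfection with cis-regulated units; data fitted in both directions against DMSO.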

The nature of test [15]: ATG_Ets_CIS: Attagene CIS-FACTORIAL HepG2 Assay for human Erythroblast Transformation Specific (ETS) (AID 2282941). The conditions noted are these: HepG2 ETS cis-reporter transcription, actives raise or lower the signal. The gist of the method: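 Multiplexed reporter transcript profiling: HepG2, 24 h treatment, total RNA to cDNA, PCR, 6-FAM labelling, HpaI cut, capillary electrophoresis. Gain- or loss-of-signal fitted against DMSO.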

Test [16] has as its target Hepatocyte nuclear factor 3-beta (Homo sapiens) (UniProt Q9Y261). Nature of the test: ATG_FoxA2_CIS: Attagene CIS-FACTORIAL HepG2 Assay for human Forkhead box A2 (FOXA2) (AID 2282942). Conditions: HepG2 cis-reporter transcription factor activity, 24 h; actives raise or lower the signal. The gist of the method: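 Readout: fluorescent reporter transcripts resolved by capillary electrophoresis after RT-PCR. Transiently transfected HepG2, 24 h compound exposure, endogenous TF activity at cis promoter elements. Gain or loss of signal fitted relative to DMSO.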

Test [17] is described as follows: ATG_FoxO_CIS: Attagene CIS-FACTORIAL HepG2 Assay for human Forkhead box O (FoxO) (AID 2282943). The conditions noted are these: HepG2 Attagene cis-reporter, FoxO element, mRNA; actives raise or lower the signal. The essentials:
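Endogenous transcription factor activity read from multiplexed cis-promoter reporter transcripts in transiently transfected HepG2, 24 h after dosing. Reporter RNA measured via RT-PCR plus capillary electrophoresis of FAM-labeled products; gain or loss relative to DMSO.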

A short description of test [18]: ATG_GATA_CIS: Attagene CIS-FACTORIAL HepG2 Assay for human GATA Binding Protein (AID 2282944). The conditions noted are these: HepG2 GATA cis-element reporter, Attagene multiplex mRNA; actives raise or lower the signal. The essentials:
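After transfecting HepG2 cells with multiple cis-regulated reporter units, chemicals are dosed for 24 h; isolated RNA undergoes RT-PCR and fluorescent labeling before capillary electrophoresis, with activity expressed against DMSO.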

The nature of test [19]: ATG_GLI_CIS: Attagene CIS-FACTORIAL HepG2 Assay for human Zinc Finger Protein GLI1 (AID 2282945). The conditions noted are these: HepG2, Attagene cis-factorial reporter mRNA, GLI element; actives raise or lower the signal. The gist of the method:
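Bidirectional curve fits relative to DMSO, using reporter mRNA levels from RT-PCR plus capillary electrophoresis. Cells were HepG2 transiently carrying cis-regulated reporter constructs, harvested 24 h after dosing.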

A short description of test [20]: ATG_E_Box_CIS: Attagene CIS-FACTORIAL HepG2 Assay for human Enhancer Box (E-box) (AID 2282936). The conditions noted are these: HepG2 E-box cis-reporter transcription, actives raise or lower the signal. The essentials:
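E-box-driven reporter transcripts measured in transiently transfected HepG2 after 24 h exposure: RNA reverse-transcribed, PCR-amplified, fluorescently labelled, digested and resolved by capillary electrophoresis. Gain or loss relative to DMSO.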

Sequence of Aryl hydrocarbon receptor (Homo sapiens) (P35869 whole entry, looked up): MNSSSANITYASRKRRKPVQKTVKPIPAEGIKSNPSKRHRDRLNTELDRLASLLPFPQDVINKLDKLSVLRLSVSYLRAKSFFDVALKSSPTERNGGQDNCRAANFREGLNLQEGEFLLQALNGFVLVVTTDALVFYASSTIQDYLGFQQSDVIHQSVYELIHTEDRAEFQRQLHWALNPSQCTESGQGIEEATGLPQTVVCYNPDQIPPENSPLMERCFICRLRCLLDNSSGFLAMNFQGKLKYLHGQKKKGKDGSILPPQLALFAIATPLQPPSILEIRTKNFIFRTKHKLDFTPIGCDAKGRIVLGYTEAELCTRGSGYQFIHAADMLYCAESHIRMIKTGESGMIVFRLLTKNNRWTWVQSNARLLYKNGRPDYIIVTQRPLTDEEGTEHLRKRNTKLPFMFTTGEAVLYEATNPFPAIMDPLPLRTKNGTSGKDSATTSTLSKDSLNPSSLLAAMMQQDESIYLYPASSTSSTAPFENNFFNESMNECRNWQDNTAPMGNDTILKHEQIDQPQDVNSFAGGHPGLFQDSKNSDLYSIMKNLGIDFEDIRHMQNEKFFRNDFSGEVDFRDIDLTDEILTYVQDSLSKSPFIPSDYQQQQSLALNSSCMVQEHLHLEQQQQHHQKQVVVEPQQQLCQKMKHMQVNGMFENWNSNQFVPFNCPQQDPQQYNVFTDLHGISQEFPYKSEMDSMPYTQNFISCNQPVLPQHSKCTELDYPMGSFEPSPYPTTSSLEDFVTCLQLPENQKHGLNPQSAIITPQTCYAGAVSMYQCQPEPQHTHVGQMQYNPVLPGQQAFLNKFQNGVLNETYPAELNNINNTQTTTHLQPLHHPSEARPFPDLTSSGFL
Sequence of Hepatocyte nuclear factor 3-beta (Homo sapiens) (Q9Y261 whole entry, looked up): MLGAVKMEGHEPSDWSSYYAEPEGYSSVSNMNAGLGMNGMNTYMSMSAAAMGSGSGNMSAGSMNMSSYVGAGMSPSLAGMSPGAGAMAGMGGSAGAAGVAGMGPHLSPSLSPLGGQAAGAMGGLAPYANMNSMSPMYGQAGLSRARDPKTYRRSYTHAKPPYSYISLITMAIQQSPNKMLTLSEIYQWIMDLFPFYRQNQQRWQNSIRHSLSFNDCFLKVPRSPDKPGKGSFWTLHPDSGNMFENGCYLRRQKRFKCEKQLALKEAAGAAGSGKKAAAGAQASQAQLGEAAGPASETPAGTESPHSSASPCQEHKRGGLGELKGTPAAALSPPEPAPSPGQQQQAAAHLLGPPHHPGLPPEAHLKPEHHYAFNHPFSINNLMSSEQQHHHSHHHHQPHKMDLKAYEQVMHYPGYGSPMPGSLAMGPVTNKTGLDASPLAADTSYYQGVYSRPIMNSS
Sequence of Retinoic acid receptor alpha (Homo sapiens) (P10276 whole entry, looked up): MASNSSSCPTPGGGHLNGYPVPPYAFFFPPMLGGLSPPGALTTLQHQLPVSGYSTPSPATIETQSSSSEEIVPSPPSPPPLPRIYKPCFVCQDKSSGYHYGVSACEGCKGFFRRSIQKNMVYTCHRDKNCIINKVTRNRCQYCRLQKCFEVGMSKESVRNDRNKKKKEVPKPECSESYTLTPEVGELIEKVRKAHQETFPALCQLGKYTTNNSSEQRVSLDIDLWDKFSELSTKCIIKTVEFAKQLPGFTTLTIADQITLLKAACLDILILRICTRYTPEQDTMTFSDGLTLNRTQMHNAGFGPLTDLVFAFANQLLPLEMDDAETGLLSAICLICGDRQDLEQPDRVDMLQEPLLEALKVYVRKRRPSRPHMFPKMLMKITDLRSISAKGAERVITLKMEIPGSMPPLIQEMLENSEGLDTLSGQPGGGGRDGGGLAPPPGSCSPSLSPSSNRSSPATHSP
Sequence of Transcription factor E2F1 (Homo sapiens) (Q01094 whole entry, looked up): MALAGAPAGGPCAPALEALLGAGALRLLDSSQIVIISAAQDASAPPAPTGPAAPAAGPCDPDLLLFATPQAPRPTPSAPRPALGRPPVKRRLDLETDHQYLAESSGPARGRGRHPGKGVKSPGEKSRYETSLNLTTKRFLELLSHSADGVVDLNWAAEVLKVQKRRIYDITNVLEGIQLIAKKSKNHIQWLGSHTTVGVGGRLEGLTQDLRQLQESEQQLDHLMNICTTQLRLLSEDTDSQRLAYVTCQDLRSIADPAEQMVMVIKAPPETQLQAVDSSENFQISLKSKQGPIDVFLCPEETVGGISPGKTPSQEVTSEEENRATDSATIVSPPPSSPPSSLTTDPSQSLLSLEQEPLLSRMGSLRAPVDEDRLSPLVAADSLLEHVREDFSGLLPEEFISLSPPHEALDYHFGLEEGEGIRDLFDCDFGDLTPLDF
Sequence of CCAAT/enhancer-binding protein beta (Homo sapiens) (P17676 whole entry, looked up, the tested form may be a part): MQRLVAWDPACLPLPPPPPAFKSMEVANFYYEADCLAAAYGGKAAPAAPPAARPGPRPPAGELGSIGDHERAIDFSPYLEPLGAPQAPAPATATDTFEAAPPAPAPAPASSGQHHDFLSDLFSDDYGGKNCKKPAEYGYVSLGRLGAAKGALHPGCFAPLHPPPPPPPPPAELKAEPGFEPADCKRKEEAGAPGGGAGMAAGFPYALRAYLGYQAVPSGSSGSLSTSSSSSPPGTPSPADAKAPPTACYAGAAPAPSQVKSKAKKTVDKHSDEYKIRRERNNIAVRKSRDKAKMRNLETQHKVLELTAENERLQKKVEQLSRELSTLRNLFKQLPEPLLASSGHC

For `CCCCNc1ccc(NCCCC)c2c1C(=O)c1ccccc1C2=O`, the compound was classed as inactive in [1], in [2], in test [3], in test [4], in test [5] and in test [6]. Further, the result in test [7], in [8], in [9], in test [10], in test [11] and in test [12] was inactive. For the same compound, the compound was classed as inactive in [13], in test [14], in test [15], in test [16], in [17] and in test [18]. Also, the call in test [19] was inactive.
Turning to `CCOC(=O)c1ccccc1C(=C1C=C(Br)C(=O)C(Br)=C1)c1cc(Br)c(O)c(Br)c1`, the AC50 in test [1] was 25.4 µM (active); in [2] it was 18.8 µM (active); in test [3] it was 53.7 µM (active); in [4], 21.5 µM (active); in test [5] it was 26.2 µM (active); in test [6] it was 51.7 µM (active). Moreover, the AC50 was 49.9 µM (active) in test [7]; 109 µM (active) in [8]; 21.3 µM (active) in [9]; 108 µM (active) in [20]; 33.4 µM (active) in [12]; 47.6 µM (active) in test [17]. Besides, the AC50 in test [19] was 37.7 µM (active). The result in test [10], in [11], in test [13], in [14] and in test [15] was inactive.
`COc1ccc(NC(C)=O)cc1N`: the compound was called inactive in test [1], in test [2], in test [3], in test [4], in [6] and in test [7]. Moreover, the outcome in [8], in test [9], in test [10], in test [20], in test [11] and in [13] was inactive. The outcome in test [14], in test [15], in test [16], in test [17], in [18] and in test [19] was inactive. For the same compound, the half-maximal activity concentration (AC50) in test [5] was 50.4 µM (active).
Consider `O=S(=O)(O)c1ccc2cc(O)c(S(=O)(=O)O)cc2c1`, for which the call in [1], in test [2], in [6], in test [7], in [8] and in [9] was inactive. The compound was called inactive in test [10], in [11], in test [12], in [13], in [14] and in test [15]. Also, the compound was called inactive in [16], in test [17] and in test [19]. Moreover, the AC50 is 166 µM (active) in test [3], 60.8 µM (active) in [4] and 138 µM (active) in test [5].
Consider `Cc1cc(=O)n(-c2ccccc2)n1C`, for which the outcome in test [1], in test [2], in [3], in [4], in test [5] and in [6] was inactive. Moreover, the result in test [7], in test [8], in [9], in test [10], in [20] and in [11] was inactive. Also, the compound was called inactive in test [12], in test [13], in test [14], in test [16], in test [17] and in [18]. Further, the result in test [19] was inactive.
